Measurements from PubChem BioAssay (NCATS).
Inconclusive results are not listed. A call without a number means that no potency is given here. Activity calls are given as the source filed them. Calls come from the whole dose curve; as a rule, active = well fitted inhibition curve with a large enough effect; inconclusive = small, poorly fitted or top-dose-only effect; inactive = flat fitted curve, though single readings scatter.

What follows are compounds tested on 7G8 (assay: qHTS profiling for inhibitors of Plasmodium falciparum proliferation (AID 504749; note: nearly all actives have a fitted effect of over 60% in size)). Conditions: P. falciparum in erythrocytes, SYBR Green DNA, 72 h; series mostly up to 28.7 µM.
Method in brief: (§1)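 SYBR Green fluorescence of parasite DNA, read after lysis and overnight dark incubation, measured growth over 72 h in erythrocyte culture at 0.3% parasitemia and 2.5% hematocrit. Data normalised to DMSO and 0.29 uM artemisinin, with plate-drift correction.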
Potency is the fitted concentration of half-maximal effect.

Row | SMILES | Potency
1 | COc1cc2c(cc1OC)CC(=O)N(CCCN(C)C[C@H]1Cc3cc(OC)c(OC)cc31)CC2 | 11.2 µM (active)
2 | Clc1ccc(COC(Cn2ccnc2)c2ccc(Cl)cc2Cl)c(Cl)c1 (centres undefined) | 0.708 µM (active)
3 | O=C(O)c1nc(=O)[nH]c(=O)[nH]1 | inactive
4 | CS(=O)(=O)c1ccc(C2=C(c3ccccc3)C(=O)OC2)cc1 | inactive
5 | CN1CCN2c3ncccc3Cc3ccccc3C2C1 (centres undefined) | 11.2 µM (active)
6 | COc1ccnc(CS(=O)c2nc3ccc(OC(F)F)cc3[nH]2)c1OC (centres undefined) | inactive
7 | N#Cc1c(N(CC(=O)O)CC(=O)O)sc(C(=O)O)c1CC(=O)O | inactive

These compounds were tested on AA1029 in the same assay as above. Conditions: P. falciparum in erythrocytes, SYBR Green DNA, 72 h; series mostly up to 28.7 µM.
Method in brief: as §1

Row | SMILES | Potency
8 | COc1cc2c(cc1OC)CC(=O)N(CCCN(C)C[C@H]1Cc3cc(OC)c(OC)cc31)CC2 | inactive
9 | Clc1ccc(COC(Cn2ccnc2)c2ccc(Cl)cc2Cl)c(Cl)c1 (centres undefined) | 4.47 µM (active)
10 | O=C(O)c1nc(=O)[nH]c(=O)[nH]1 | inactive
11 | CS(=O)(=O)c1ccc(C2=C(c3ccccc3)C(=O)OC2)cc1 | inactive
12 | NS(=O)(=O)c1cc(Cl)c(Cl)c(S(N)(=O)=O)c1 | inactive
13 | N#CC(c1ccc(Cl)cc1)c1c(Cl)cc(-n2ncc(=O)[nH]c2=O)cc1Cl (centres undefined) | inactive
14 | COc1ccnc(CS(=O)c2nc3ccc(OC(F)F)cc3[nH]2)c1OC (centres undefined) | inactive
15 | N#Cc1c(N(CC(=O)O)CC(=O)O)sc(C(=O)O)c1CC(=O)O | inactive
16 | C=C1c2cccc(O)c2C(O)=C2C(=O)[C@@]3(O)C(O)=C(C(N)=O)C(=O)[C@@H](N(C)C)[C@@H]3[C@@H](O)[C@H]12 | inactive

These compounds were tested on AS120 in the same assay as above. Conditions: P. falciparum in erythrocytes, SYBR Green DNA, 72 h; series mostly up to 28.7 µM.
Method in brief: as §1

Row | SMILES | Potency
17 | COc1cc2c(cc1OC)CC(=O)N(CCCN(C)C[C@H]1Cc3cc(OC)c(OC)cc31)CC2 | inactive
18 | Clc1ccc(COC(Cn2ccnc2)c2ccc(Cl)cc2Cl)c(Cl)c1 (centres undefined) | 2 µM (active)
19 | O=C(O)c1nc(=O)[nH]c(=O)[nH]1 | inactive
20 | NS(=O)(=O)c1cc(Cl)c(Cl)c(S(N)(=O)=O)c1 | inactive
21 | N#CC(c1ccc(Cl)cc1)c1c(Cl)cc(-n2ncc(=O)[nH]c2=O)cc1Cl (centres undefined) | inactive
22 | COc1ccnc(CS(=O)c2nc3ccc(OC(F)F)cc3[nH]2)c1OC (centres undefined) | inactive
23 | N#Cc1c(N(CC(=O)O)CC(=O)O)sc(C(=O)O)c1CC(=O)O | inactive
24 | C=C1c2cccc(O)c2C(O)=C2C(=O)[C@@]3(O)C(O)=C(C(N)=O)C(=O)[C@@H](N(C)C)[C@@H]3[C@@H](O)[C@H]12 | inactive
